# Measurements taken from PubChem BioAssay (NCI).
# This is part of a sample that, as a whole, favours compounds with a hit. Of some 83,000 tested, about 20% had one in any assay.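 Negative percent growth values reflect cell death: -40 means 40% of the cells present at the start died, and -100 means all died.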 Values without a mark were called inactive. Active and inactive are the calls of the source.
# Tested on: U251 CNS
# Experiment: NCI-60 one-dose screen, 48 h (100 = growth as untreated, 0 = no growth, -100 = all killed)
# Conditions: 10 µM unless noted
# Method: Growth inhibition of the U251 human tumor cell line is measured as a screen for anti-cancer activity. Cells are grown in 96 well plates and exposed to the test compound for 48 hours. Compounds are tested at a single concentration, which is 10^-5 M for most compounds. The reported endpoint is percent growth (GI% or GIPRCNT), where numbers from 0 - 100% represent growth inhibition, and numbers from -100% - 0 represent cell death. For example, a value of 40 represents 60% growth inhibition. A value of 0 means no net growth occurred over the course of the experiment. A value of -40 indicates 40% of cells at the beginning of the experiment died by the end of the experiment. A value of -100 means all cells are dead at the end of the experiment.
# NCI-60 Human Tumor Cell Lines Screen was performed using the standard one-dose NCI protocol, which is described in more detail at https://dtp.cancer.gov/discovery_development/nci-60/default.htm.
# Compounds with GIPRCNT values below 10 were considered active. Activity score was based on GIPRCNT using the following formula: […]
# Score is 0 for GIPRCNT values of 100 or above, 50 for GIPRCNT values of 0, and 100 for GIPRCNT values of -100.
row,SMILES,growth
1,C#CCNC(=O)[C@H](Cc1ccccc1)NC(=O)[C@]12CC[C@@H](C(=C)C)[C@@H]1[C@H]1CC[C@@H]3[C@@]4(C)Cc5c([nH]c6ccccc56)C(C)(C)[C@@H]4CC[C@@]3(C)[C@]1(C)CC2,91.8%
2,COc1ccccc1OCC(=O)N1CCCCCC1,95.3%
3,Cc1cccc(Oc2ccc(Nc3ncnc4ccc(NC(=O)CN(C)C)cc34)cc2Cl)c1,28.1%
4,Nc1c(C(=O)Nc2cccc3ccncc23)sc2nc3c(cc12)C(=O)CCC3,48.3%
5,COc1ccc(C(O)c2cc3c(N)c(C(=O)Nc4cccc(OC)c4)sc3nc2C)cc1 (stereo not given),9.2% (active)
6,Clc1ccc(N2N=C(c3cccc(Nc4ccncc4)c3)CC2c2ccc3c(c2)OCO3)cc1 (stereo not given),5.93% (active)
7,CS(=O)(=O)Nc1cc(-c2ccc3ncnc(Nc4ccc5[nH]ncc5c4)c3c2)cnc1Cl,64.9%
8,C(=C\c1n(Cc2ccc3ccccc3c2)c(-c2ccccc2)c(-c2ccccc2)[n+]1Cc1ccc2ccccc2c1)/c1ccccc1,-80.6% (active)
9,COc1cc(C(=O)/C=C/c2c(C)n([O-])c3ccc(Cl)cc3[n+]2=O)cc(OC)c1OC,61.4%
10,COc1cc2nc(-c3ccc(C(F)(F)F)cc3)cc(OCCN3CCCC3)c2cc1OC,76.8%
11,CN(C)C(C(N)=O)c1ccc(Cl)cc1 (stereo not given),93.4%
12,COc1cc(C2CC(c3cccc(Nc4ccncc4)c3)=NN2c2ccccc2)cc(OC)c1OC (stereo not given),19.7%
13,O=C1Nc2cc(-c3ccncc3)ccc2/C1=C/c1ccc[nH]1,91.7%
14,N/C(=N\N=C\c1cc2ccccc2[nH]1)N/N=C/c1cc2ccccc2[nH]1,101%
15,O=C(Nc1ccc2cc3ccc(NC(=O)NC4CCCCC4)cc3nc2c1)NC1CCCCC1,56.2%
16,C#CC(=O)Nc1cccc(Nc2nc3c(c(NCc4ccccc4)n2)CCCC3)c1,-86.8% (active)
17,O=C(Nc1ccc2cc3ccc(NC(=O)N4CCCCCC4)cc3nc2c1)N1CCCCCC1,-58.8% (active)
18,O=C(Nc1cccc(Cl)c1)Oc1c(Br)c(Br)c(Br)c(Br)c1Br,91.9%
19,CC1(C)CCCN1CCCN1c2ccccc2Sc2ccc(Cl)cc21,58.3%
20,CCCCc1ccc(Nc2nnc(SCC(=O)NC(=O)NCC)s2)cc1,96%

row,SMILES,growth
1,O=c1nc2n(nc1/C=C/c1ccco1)CC(c1ccc(Cl)cc1)=NN2,115%
2,COc1ccc(OC)c(/C=C/[C@H]2O[C@@H](C)[C@H](O)[C@@H]2O)c1,94%
3,COc1ccc(CNCCN2C(=O)c3ccc4c5c(ccc(c35)C2=O)C(=O)N(CCNCc2ccc(OC)cc2)C4=O)cc1,-91.8% (active)
4,O=C(Nc1cccc(Cl)c1)c1cc(Cl)ccc1O,15.7%
5,Fc1cc(C2=NNC(c3ccc[nH]3)C2)ccc1-n1ccc(C(F)(F)F)n1 (stereo not given),77.6%
6,Cc1ccccc1-c1cc(Cc2ccc(F)cc2)c(=O)[nH]n1,106%
7,COc1ccc(Nn2c(SCC(=O)Nc3nc(-c4ccc(Cl)cc4)cs3)nc(C)c2C)cc1,43.5%
8,O=C(O)C(/C=C/c1ccco1)=N\Nc1nc(-c2ccc(Cl)cc2)cs1,30.7%
9,CCCc1cc2c(cc1Br)OCO2,100%
10,CC[N+](CC)(CCCC(C)[N+]1(Cc2ccccc2)C(C)=CC=C1C)Cc1ccccc1 (stereo not given),106%
11,CCN1C(=O)N(CC)C2NC(SC)=NC21 (stereo not given),101%
12,Nc1nnc2cc(Cl)ccc2n1,98.4%
13,CC1(C)NCCC[C@]2(C)[C@H]3CC=C4[C@@H]5C[C@@](C)(CO)CC[C@]5(C)CC[C@@]4(C)[C@]3(C)CC[C@@H]12,34.2%
14,O=C1/C(=C/c2ccc(O)cc2)COc2ccc(-c3ccccc3)cc21,63.6%
15,Cc1ccc(/C=C/C(=O)c2ccc(N)cc2)c(C)c1,54.1%
16,FC(F)(F)c1cccc(Oc2ccc(Nc3ncnc4ccc(OCCCN5CCOCC5)cc34)cc2Cl)c1,40.3%
17,CCCCOc1ccc(/C=N/Nc2cc(C)nc3ccc(Cl)cc23)cc1,-82.1% (active)
18,CCCCCCCCOc1ccc(/C=N/Nc2cc(C)nc3ccc(Cl)cc23)cc1,-61% (active)
19,CCCCCCNC(=O)Oc1ccc(/C(=C(/CC)Cc2ccccc2)c2ccc(OCCN(CC)CC)cc2)cc1,43.2%
20,CC(C)CCSc1nc(NNC(N)=O)c(C#N)c(-c2ccccc2)n1,109%
